Laboratory results reported in PubChem BioAssay AID449762 (Southern Research Specialized Biocontainment Screening …, 2010).
Screen size: about 330,000 compounds; about 1,900 (0.58%) were called active. Not shown: some 4% with an inconclusive outcome. Rule as the data show it: inconclusive = inhibition above about 70% without an active follow-up result; inactive = below that. Only a sample is shown. Measured potencies and affinities stand elsewhere.

Experiment: M. tuberculosis growth inhibition, HTS (AID 449762);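 also: bacterial growth assessed after seven days of incubation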
Settings: M. tuberculosis H37Rv growth inhibition, 7H9 media; at 25 µM; hits give high values

Row | Structure (SMILES) | inhibition
1 | CCOc1ccc(NC(=O)COC(=O)c2ccc3c(c2)OCCO3)cc1 | 9.4% (inactive)
2 | CCOc1ccc(C(=O)Nc2ccc3c(c2)OCCO3)cc1 | 9.28% (inactive)
3 | Cc1c(/C=N\NC(=O)c2c[nH]c3ccccc23)cnn1C | 6.8% (inactive)
4 | COc1ccccc1NC(=S)N1CCN(C(=O)C2CCCO2)CC1 (stereo unspecified) | 4.95% (inactive)
5 | COC(=O)c1c(NC(=O)CC2SC(N)=NC2=O)sc2c1CCCC2 (stereo unspecified) | -10.2% (inactive)
6 | COC(=O)c1c(NC(=O)CC2SC(N)=NC2=O)sc2c1CCC(C)C2 (stereo unspecified) | -3.66% (inactive)
7 | COc1ccc(C(=O)c2c(-c3ccc(OC)cc3)oc3ccc(-c4ccc(OC)nc4)cc23)cc1 | 64.6% (inactive)
8 | CCCC12CN3CC(C)(CN(C1)C3c1ccco1)C2=O (stereo unspecified) | -1.36% (inactive)
9 | CCCC12CN3CC(CCC)(CN(C1)C3c1ccco1)C2=O (stereo unspecified) | -6.51% (inactive)
10 | Cc1ccccc1C(=O)Nc1c(C(=O)N(CCN(C)C)Cc2ccco2)oc2ccccc12 | 13.6% (inactive)
11 | CN(C)CCN(Cc1ccco1)C(=O)c1oc2ccccc2c1NC(=O)COc1ccccc1 | 13.6% (inactive)
12 | CN(C(=O)CSc1nnc(-c2ccncc2)n1-c1ccccc1)C1CCS(=O)(=O)C1 (stereo unspecified) | -8.96% (inactive)
13 | O=C(NC1CCCCCC1)c1cccc(COCC(F)(F)F)c1 | -0.72% (inactive)
14 | C/C(=N\NC(=S)NCCc1ccccc1)c1ccc(O)cc1O | 3.81% (inactive)
15 | C/C(=N\NC(=S)NCc1ccccc1)c1ccccc1F | -2.93% (inactive)
16 | Cc1noc(C)c1S(=O)(=O)Nc1ccc(C(=O)N2CCC(C)CC2)cc1 | 8.59% (inactive)
17 | Cc1ccc(N2CC(C(=O)N3CCC(C(=O)Nc4nnc(C(C)(C)C)s4)CC3)CC2=O)cc1 (stereo unspecified) | 4.69% (inactive)
18 | OCC1(Cc2ccc(Cl)cc2)CCN(CCCc2ccccc2)CC1 | 39.2% (inactive)
19 | COc1cnc(-c2ccccn2)nc1Oc1ccc(Cl)cc1 | 2.17% (inactive)
20 | COc1cnc(-c2ccccc2)nc1Oc1ccc(Cl)cc1C | 3.24% (inactive)
21 | Cc1cc(C)cc(OCC(=O)N2Cc3ccccc3CC2C(=O)O)c1 (stereo unspecified) | 10.5% (inactive)
22 | CC(CC(=O)Nc1ccc(-c2ccno2)cc1)n1cccn1 (stereo unspecified) | 21.4% (inactive)
23 | Cc1ccc(CNC(=O)COC(=O)c2cc(=O)[nH]c3ccccc23)cc1 | 6.93% (inactive)

Row | Structure (SMILES) | inhibition
24 | N#Cc1ccccc1/C=N/Nc1nc(-c2ccccc2)c2cc(Br)ccc2n1 | 6.43% (inactive)
25 | N#Cc1ccccc1/C=N/Nc1nc(-c2ccccc2)c2cc(Cl)ccc2n1 | -2.26% (inactive)
26 | COCCNC(=S)Nc1ccc2nc(N3CCOCC3)cc(C)c2c1 | -5.25% (inactive)
27 | O=C(COC(=O)CNC(=O)c1ccc(Cl)c([N+](=O)[O-])c1)NCC1CCCO1 (stereo unspecified) | -15.8% (inactive)
28 | Cc1cc(NCCC(C)C)n2nc(C)c(-c3ccccc3)c2n1 | 67.4% (inactive)
29 | Cc1nn2c(N3CCCC3)cc(C(C)C)nc2c1-c1ccccc1 | 2.45% (inactive)
30 | CCS(=O)(=O)Nc1ccc(C2=NN(C(=O)c3ccco3)C(c3cccc(F)c3)C2)cc1 (stereo unspecified) | 23.2% (inactive)
31 | COc1ccc(COC(=O)Nc2cc3c(C(F)(F)F)nn(C)c3s2)cc1 | -0.32% (inactive)
32 | Cn1nc(C(F)(F)F)c2cc(NC(=O)OCc3ccc(F)cc3)sc21 | 10.2% (inactive)
33 | CC1CCC(NC(=O)c2ccc(NS(=O)(=O)c3ccc4[nH]c(=O)[nH]c4c3)cc2)CC1 (stereo unspecified) | -6.1% (inactive)
34 | CC1(c2nnc(-c3ccccc3)o2)CC(c2ccc([N+](=O)[O-])cc2)=NO1 (stereo unspecified) | -0.65% (inactive)
35 | COC(=O)c1ccc(NC(=O)c2ccc[n+]([O-])c2)cc1 | -4.13% (inactive)
36 | c1ccc2nc3c(nc2c1)OCC1CCCCN31 (stereo unspecified) | 3.14% (inactive)
37 | CC1(C(=O)N(CC(=O)NC2CCCC2)Cc2ccc(Cl)cc2)CC(=O)N=C2C=CC=CN21 (stereo unspecified) | -2.69% (inactive)
38 | Cc1ccccc1NC(=O)NC(N)=O | -2.65% (inactive)
39 | Cc1ccc(-c2csc(/C(C#N)=C/Nc3ccc4c(c3)OCCO4)n2)cc1 | 7% (inactive)
40 | CCN(CC)CCOC(=O)c1ccc(N/C=C(/C#N)c2nc(-c3cc4ccccc4oc3=O)cs2)cc1 | 9.42% (inactive)
41 | Cc1cc(CN(C)C(=O)c2ccc3nc(Cc4ccccc4F)oc3c2)n[nH]1 | -6.04% (inactive)
42 | Cc1cccc(C(=O)OCC(=O)N(C)CC(=O)Nc2ccc(Cl)c(C(F)(F)F)c2)c1 | 1.53% (inactive)
43 | Cc1ccc(-c2cc(C(=O)N3CCOCC3)no2)cc1 | 6.22% (inactive)
44 | O=C(O)c1cccnc1Nc1cccc(C(F)(F)F)c1 | -0.01% (inactive)
45 | CNC(=O)c1cccnc1Nc1cccc(C(F)(F)F)c1 | -4.06% (inactive)
46 | Cc1ccc(C(=O)N(CC(=O)NC2CCCC2)c2cccc(F)c2)s1 | 9.2% (inactive)

Row | Structure (SMILES) | inhibition
47 | CN(C)CCCNC(=O)c1ccc(-c2cc(O)c3ncccc3c2)cc1 | 3.92% (inactive)
48 | CN1CCN(c2cc(-c3cc(O)c4ncccc4c3)ccn2)CC1 | 28.5% (inactive)
49 | CC1(c2cccc(Br)c2)NC(=O)N(CC(=O)NC2CCCCC2)C1=O (stereo unspecified) | 3% (inactive)
50 | CCCCN1C(=O)c2ccc(C(=O)OCC(=O)NCCc3ccc(S(N)(=O)=O)cc3)cc2C1=O | -4.61% (inactive)
51 | O=C(NCC(c1cccs1)N1CCOCC1)c1cccc([N+](=O)[O-])c1 (stereo unspecified) | -5.61% (inactive)
52 | O=C(NCC(c1cccs1)N1CCOCC1)c1ccc([N+](=O)[O-])cc1 (stereo unspecified) | 2.63% (inactive)
53 | CCOc1ccc(NC(=O)CN(C)C(=O)Cc2ccsc2)cc1OCC | -3.21% (inactive)
54 | CCOC(=O)Cn1cnc2c(nnn2-c2ccc(OC)cc2)c1=O | -2.34% (inactive)
55 | CCOc1cc(/C=C2\N=C(C)OC2=O)cc(Cl)c1OCC(=O)OC | -3.74% (inactive)
56 | O=C(C1CCCN1S(=O)(=O)c1cccc2nsnc12)N1CCCCCC1 (stereo unspecified) | 2.56% (inactive)
57 | Cc1nnc(SCC(=O)NCc2ccc(F)cc2)[nH]c1=O | 0.54% (inactive)
58 | O=S(Cc1ccc(Br)cc1)Cc1nnc(SCc2c(Cl)cccc2Cl)n1-c1ccccc1 (stereo unspecified) | -2.91% (inactive)
59 | O=S(Cc1ccc(Br)cc1)Cc1nnc(SCc2ccc(Br)cc2)n1-c1ccccc1 (stereo unspecified) | 57% (inactive)
60 | CCOC(=O)c1ccc(S(=O)(=O)NNC(=O)Cc2csc(C)n2)cc1 | 1.7% (inactive)
61 | CCOc1ccc(CCNC(=O)c2cccc(S(=O)(=O)N3CC(C)OC(C)C3)c2)cc1OCC (stereo unspecified) | 2.57% (inactive)
62 | CC(=O)Nc1ccc(N2CCN(c3ccc(C(F)(F)F)cn3)CC2)nc1 | 17.9% (inactive)
63 | CC(C)(C)C(=O)Nc1ccc(N2CCN(c3ccc(C(F)(F)F)cn3)CC2)nc1 | -0.97% (inactive)
64 | c1ccc(OCCCCn2cnc3ccccc32)cc1 | 4.06% (inactive)
65 | c1ccc2c(c1)ncn2CCCOc1ccc2c(c1)CCC2 | 68.5% (inactive)
66 | O=C(O)CCCC(=O)N1N=C(c2ccccc2)CC1c1ccc2nccnc2c1 (stereo unspecified) | 0.01% (inactive)
67 | O=C(N/C(=C\c1cccc([N+](=O)[O-])c1)C(=O)N1CCCCC1)c1cccs1 | -1.22% (inactive)
68 | COCC(=O)NC(c1ccccc1)c1ccccc1 | 1.57% (inactive)
69 | O=C(c1c[nH]c2ccccc12)C(O)C(c1ccccc1)N1CCOCC1 (stereo unspecified) | -0.62% (inactive)

Row | Structure (SMILES) | inhibition
70 | CCN1CCN(C(c2ccc(OC)cc2)C(O)C(=O)c2c[nH]c3ccccc23)CC1 (stereo unspecified) | 1.81% (inactive)
71 | CCOc1ccccc1C(C(=O)NC1CCCCC1)N(C(=O)c1csnn1)C1CC1 (stereo unspecified) | -6.88% (inactive)
72 | COC(=O)c1ccc(COc2cc(O)c3c(c2)OC(C)(C)CC3=O)cc1 | 20.4% (inactive)
73 | CC1(C)CC(=O)c2c(O)cc(OCc3ccc([N+](=O)[O-])cc3)cc2O1 | 8.3% (inactive)
74 | N=C(c1ccc([N+](=O)[O-])cc1)N1CCCCC1 | 8.06% (inactive)
75 | O=C1CCN(Cc2ccccc2)CCN1CCSc1ccccc1 | -0.68% (inactive)
76 | CCOc1ccccc1N(CC(=O)Nc1ccc2c(c1)OCO2)S(C)(=O)=O | -15.7% (inactive)
77 | COc1ccc(C(=O)Nc2cccc(-c3nc4ncccc4o3)c2C)cc1 | 2.93% (inactive)
78 | O=C(Nc1cc(-c2nc3ncccc3o2)ccc1Cl)c1ccc([N+](=O)[O-])o1 | -1.99% (inactive)
79 | COc1ccc(N2C(=O)C3C4c5ccccc5C(C=Nc5ccc(C)cc5C)(c5ccccc54)C3C2=O)cc1 (stereo unspecified) | 36.6% (inactive)
80 | COc1ccc(N2C(=O)C3C(C2=O)C3(c2ccccc2)c2ccccc2)cc1 (stereo unspecified) | 1.86% (inactive)
81 | Cn1c(=O)c2c(nc3n2CC(O)CN3c2ccc(O)cc2)n(C)c1=O (stereo unspecified) | -2.83% (inactive)
82 | CCc1cccc2c(C(=S)N3CCOCC3)c[nH]c12 | 3.01% (inactive)
83 | CCc1cccc2c(C(=O)COC(=O)c3ccccc3)c[nH]c12 | 0.69% (inactive)
84 | CCc1cccc2c(C(=O)COC(=O)c3ccc(O)cc3)c[nH]c12 | -5.92% (inactive)
85 | CCc1cccc2c(=O)c(C(=O)NCCN3CCOCC3)c[nH]c12 | -3.32% (inactive)
86 | O=C(NCc1ccccc1)c1cccc(Br)n1 | 2.81% (inactive)
87 | CC(C)n1cc(CNC(=O)C2CCC(=O)N(Cc3ccccc3F)C2)cn1 (stereo unspecified) | 5.12% (inactive)
88 | O=C(OCc1ccc([N+](=O)[O-])cc1)C1CC(=O)N(Cc2ccccc2)C1 (stereo unspecified) | 6.8% (inactive)
89 | COCCN(C(=O)c1cccc(N2C(=O)CCC2=O)c1)c1nc(-c2ccc([N+](=O)[O-])cc2)cs1 | 31.4% (inactive)
90 | Cc1cc(C)n(CCC(=O)N=Nc2c(O)[nH]c3ccccc23)n1 | 3.85% (inactive)
91 | CCC1CCCCN1CCCNC(=O)CSc1nc2nc(C)c(Cc3ccccc3Cl)c(C)n2n1 (stereo unspecified) | 4.72% (inactive)
